PubChem BioAssay (Tox21)
Where “and” joins values, the source holds several entries; their conditions need not be identical. Equal values may be shown once. Inconclusive results are not listed. Some structures have more than one record in an assay (separate samples or runs), and their calls can disagree. Calls of active or inactive are those of the source. Unless noted, calls come from the whole dose curve.

Assays:
[1] = Nuclear factor erythroid 2-related factor 2/antioxidant responsive element (Nrf2/ARE) small molecule agonists: qHTS cell viability counter screen in human keratinocytes (AID 1919968; active = well fitted curve in the direction sought with a large enough effect in the repeat runs; an effect the other way counts as inactive or inconclusive; note: nearly all actives have a fitted effect of over 55% in size; note: potency is the fitted concentration of half-maximal effect)
In short: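 Viability counter-screen: KeratinoSens reporter cells, DMSO-delivered compounds, 23 h at 37 C, CellTiter-Fluor fluorescence.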

[2] = target: Gonadotropin-releasing hormone receptor (Homo sapiens) (UniProt P30968); assay: Human gonadotropin-releasing hormone receptor (GnRHR) small molecule agonists, calcium flux assay in GnRHR-HEK293 cells (AID 1920063); note: nearly all actives have a fitted effect of over 35% in size
Chain of Gonadotropin-releasing hormone receptor (Homo sapiens) (P30968 whole entry, looked up): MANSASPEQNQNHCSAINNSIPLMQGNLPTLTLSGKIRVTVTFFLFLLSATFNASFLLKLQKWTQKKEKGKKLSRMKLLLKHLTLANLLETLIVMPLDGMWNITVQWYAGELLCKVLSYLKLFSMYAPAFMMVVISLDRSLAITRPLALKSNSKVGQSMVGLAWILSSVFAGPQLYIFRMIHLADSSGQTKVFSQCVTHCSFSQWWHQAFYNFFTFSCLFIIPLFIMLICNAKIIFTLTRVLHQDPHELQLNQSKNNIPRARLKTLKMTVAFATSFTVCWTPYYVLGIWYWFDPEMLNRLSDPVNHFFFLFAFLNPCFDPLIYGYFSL
In short: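 Tox21-format agonist screen using human GnRHR-expressing HEK293 cells and a fluorescent calcium dye; kinetic 3-min fluorescence reading after compound addition, 15-point concentration series run in triplicate.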

[3] = target: KiSS-1 receptor (Homo sapiens) (UniProt Q969F8); assay: Human kisspeptin (KISS1R) small molecule agonists, calcium flux assay in KISS1R-HEK293 cells (AID 1920064; active = well fitted curve in the direction sought with a large enough effect in the repeat runs; an effect the other way counts as inactive or inconclusive)
Chain of KiSS-1 receptor (Homo sapiens) (Q969F8 whole entry, looked up): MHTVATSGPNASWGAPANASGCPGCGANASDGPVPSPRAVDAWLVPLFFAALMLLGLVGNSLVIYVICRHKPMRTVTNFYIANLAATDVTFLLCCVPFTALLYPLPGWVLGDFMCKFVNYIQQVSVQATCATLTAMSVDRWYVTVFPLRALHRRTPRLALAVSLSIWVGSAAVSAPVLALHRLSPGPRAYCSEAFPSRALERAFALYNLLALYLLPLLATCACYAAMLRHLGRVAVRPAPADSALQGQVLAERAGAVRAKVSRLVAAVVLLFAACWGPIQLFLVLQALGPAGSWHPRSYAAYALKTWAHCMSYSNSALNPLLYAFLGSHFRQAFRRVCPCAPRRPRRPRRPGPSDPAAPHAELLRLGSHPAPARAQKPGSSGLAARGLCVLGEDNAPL
In short: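 Intracellular calcium mobilization in KISS1R-HEK293 cells was recorded by fluorescence (Ex/Em 480/540) for 3 min following compound addition to cells pre-loaded 1 h with calcium dye.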

[4] = G protein-coupled receptor (GPCR) small molecule agonists, calcium flux assay: HEK293 wild type cell line counter screen (AID 1920065)
In short: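 In this agonist-mode screen, ATP is the positive control and DMSO the vehicle. Cells grow 18 h before a 1 h dye incubation at 37 C; signal is taken at Ex/Em 480/540 over 3 min.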

[5] = p53 small molecule agonists, cell-based qHTS assay with human liver microsomes (AID 1963577);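 note: p53 response element beta-lactamase reporter cells with liver microsomes plus NADPH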
In short: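 Metabolically competent format: test substances, human liver microsomes and NADPH (both 0.5 mg/mL final) incubated with p53RE-bla cells 16 h at 37 C. Beta-lactamase reporter signal then quantified by fluorescence.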

[6] = p53 small molecule agonists, cell-based qHTS assay with human liver microsomes: qHTS cell viability counter screen (AID 1963579); note: nearly all actives have a fitted effect of over 45% in size; note: potency is the fitted concentration of half-maximal effect
In short: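 Tox21 library compounds, delivered from DMSO stocks, were tested on p53RE-bla cells together with 0.5 mg/mL human liver microsomes and 0.5 mg/mL NADPH (final) over 16 h at 37 C; CellTiter-Glo luminescence served as the cytotoxicity measure.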

[7] = p53 small molecule agonists, cell-based qHTS assay with rat liver microsomes: qHTS cell viability counter screen (AID 1963580); note: nearly all actives have a fitted effect of over 45% in size; note: potency is the fitted concentration of half-maximal effect
In short: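 p53RE-bla HCT-116 cells were exposed 16 h at 37 C to compounds with rat liver microsomes (0.5 mg/mL) and NADPH (0.5 mg/mL). Viability was measured in the same wells as ATP content by CellTiter-Glo luminescence.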

[8] = p53 small molecule agonists, cell-based qHTS assay: qHTS cell viability counter screen (AID 1963581); note: nearly all actives have a fitted effect of over 45% in size; note: potency is the fitted concentration of half-maximal effect
In short: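 Compounds are pinned onto HCT-116 p53RE-bla cells and left 16 h at 37 C. Following the reporter FRET read, ATP is quantified by CellTiter-Glo luminescence after 30 min at room temperature.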

[9] = p53 small molecule agonists, cell-based qHTS assay (AID 1963582; active = well fitted activation curve with a large enough effect in the signal ratio in the repeat runs, not every such curve was filed as active; the % refers to the signal ratio)
In short: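 Agonist activity was scored from beta-lactamase FRET fluorescence in p53RE-bla cells treated 16 h at 37 C with compounds in DMSO, substrate incubation being 2 h at room temperature.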

[10] = target: 5-hydroxytryptamine receptor 2A (Homo sapiens) (UniProt P28223); assay: 5-hydroxytryptamine receptor 2A (HTR2A) small molecule antagonists, cell-based qHTS assay (AID 1963586); note: nearly all actives have a fitted effect of over 45% in size
Chain of 5-hydroxytryptamine receptor 2A (Homo sapiens) (P28223 whole entry, looked up): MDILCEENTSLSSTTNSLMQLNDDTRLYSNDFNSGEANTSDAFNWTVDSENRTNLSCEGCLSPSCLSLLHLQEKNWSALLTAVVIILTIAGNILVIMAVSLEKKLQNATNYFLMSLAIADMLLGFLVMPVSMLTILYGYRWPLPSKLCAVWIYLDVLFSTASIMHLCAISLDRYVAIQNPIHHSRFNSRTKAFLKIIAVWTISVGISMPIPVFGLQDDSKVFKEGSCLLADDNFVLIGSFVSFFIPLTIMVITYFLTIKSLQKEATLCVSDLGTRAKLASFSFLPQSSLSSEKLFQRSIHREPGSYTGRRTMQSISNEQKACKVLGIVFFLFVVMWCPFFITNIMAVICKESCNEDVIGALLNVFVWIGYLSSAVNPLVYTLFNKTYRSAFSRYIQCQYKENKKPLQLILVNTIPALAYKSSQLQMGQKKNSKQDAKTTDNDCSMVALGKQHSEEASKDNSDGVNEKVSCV
In short: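 Antagonist-mode intracellular calcium assay: DOI (4 nM) added after 5 min compound pre-incubation at room temperature to dye-loaded HTR2A-CHO cells. Fluorescence followed for 3 min, sampled every second.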

[11] = target: Muscarinic acetylcholine receptor M1 (Homo sapiens) (UniProt P11229); assay: Cholinergic receptor muscarinic 1 (CHRM1) small molecule antagonists, cell-based qHTS assay (AID 1963588); note: nearly all actives have a fitted effect of over 40% in size
Chain of Muscarinic acetylcholine receptor M1 (Homo sapiens) (P11229 whole entry, looked up): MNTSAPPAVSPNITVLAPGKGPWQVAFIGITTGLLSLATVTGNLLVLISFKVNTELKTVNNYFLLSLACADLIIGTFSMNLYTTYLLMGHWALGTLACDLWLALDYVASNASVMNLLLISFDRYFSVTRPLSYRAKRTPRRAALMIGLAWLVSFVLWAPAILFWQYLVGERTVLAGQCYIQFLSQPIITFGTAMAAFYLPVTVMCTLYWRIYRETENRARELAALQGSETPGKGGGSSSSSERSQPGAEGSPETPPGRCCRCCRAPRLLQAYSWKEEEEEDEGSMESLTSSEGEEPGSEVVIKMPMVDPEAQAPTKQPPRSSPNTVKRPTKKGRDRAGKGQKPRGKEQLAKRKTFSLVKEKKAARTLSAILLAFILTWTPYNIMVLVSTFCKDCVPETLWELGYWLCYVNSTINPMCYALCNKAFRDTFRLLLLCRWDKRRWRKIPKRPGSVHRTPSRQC
In short: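 CHRM1-CHO calcium-flux assay, antagonist mode. Cells were seeded 18 h, dye-loaded 1 h at 37 C and given compound for 5 min at RT, then acetylcholine was added at 50nM. FDSS fluorescence was read 3 min; 15 concentrations, three runs.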

[12] = target: Muscarinic acetylcholine receptor M1 (Homo sapiens) (UniProt P11229); assay: Cholinergic receptor muscarinic 1 (CHRM1) small molecule agonists, cell-based qHTS assay (AID 1963589); note: nearly all actives have a fitted effect of over 35% in size
In short: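 Stable CHRM1-CHO cells (human receptor) were incubated 18 h, dye-loaded for 1 h at 37 C and exposed to test compounds for agonist activity, with calcium-dependent fluorescence followed kinetically.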

[13] = cAMP Responsive Elements (CRE) small molecule antagonists, cell-based qHTS assay (AID 1963591; active = well fitted inhibition curve with a large enough effect in the signal ratio in the repeat runs, not every such curve was filed as active; the % refers to the signal ratio)
In short: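 qHTS in CRE-bla HEK 293T cells: compound in DMSO, then 0.25 uM NKH477 (final), 3 h at 37 °C/5% CO2; beta-lactamase FRET read-out after 2 h substrate incubation.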

[14] = target: Beta-2 adrenergic receptor (Homo sapiens) (UniProt P07550); assay: Adrenergic beta2 receptor (ADRB2) small molecule antagonists, cell-based qHTS assay (AID 1963592); note: nearly all actives have a fitted effect of over 50% in size; note: potency is the fitted concentration of half-maximal effect
Chain of Beta-2 adrenergic receptor (Homo sapiens) (P07550 whole entry, looked up): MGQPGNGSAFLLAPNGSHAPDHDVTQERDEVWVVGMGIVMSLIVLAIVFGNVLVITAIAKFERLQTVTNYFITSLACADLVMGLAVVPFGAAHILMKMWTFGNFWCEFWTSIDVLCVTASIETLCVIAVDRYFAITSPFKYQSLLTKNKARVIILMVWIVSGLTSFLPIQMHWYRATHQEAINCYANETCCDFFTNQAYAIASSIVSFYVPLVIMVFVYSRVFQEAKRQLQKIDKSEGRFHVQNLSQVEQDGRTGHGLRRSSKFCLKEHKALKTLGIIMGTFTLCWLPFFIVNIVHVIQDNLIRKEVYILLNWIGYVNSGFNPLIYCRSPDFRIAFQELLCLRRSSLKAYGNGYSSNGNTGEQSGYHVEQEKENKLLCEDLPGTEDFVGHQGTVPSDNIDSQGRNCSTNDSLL
In short: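 Cells (CHO, stable ADRB2 overexpression) incubated 18-20hr at 37C; compounds added from DMSO; agonist mix (1nM isoproterenol, 100uM IBMX, 25uM Ro-20-1724) added; 0.5hr RT; d2-cAMP and anti-cAMP-cryptate added; 1hr RT; 665/615 nm read.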

[15] = target: Beta-2 adrenergic receptor (Homo sapiens) (UniProt P07550); assay: Adrenergic beta2 receptor (ADRB2) small molecule agonists, cell-based qHTS assay (AID 1963593);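 note: CHO cells stably overexpressing human ADRB2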
In short: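 CHO cells stably over-expressing ADRB2 were plated overnight at 37C, then dosed with compounds plus a stimulation mix containing 100uM IBMX and 25uM Ro-20-1724 for 0.5hr at room temperature. cAMP was measured by HTRF competition, 1hr.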

[16] = target: D(2) dopamine receptor (Homo sapiens) (UniProt P14416); assay: Dopamine D2 receptor (DRD2) small molecule agonists, cell-based qHTS assay (AID 1963594); note: nearly all actives have a fitted effect of over 35% in size
Chain of D(2) dopamine receptor (Homo sapiens) (P14416 whole entry, looked up): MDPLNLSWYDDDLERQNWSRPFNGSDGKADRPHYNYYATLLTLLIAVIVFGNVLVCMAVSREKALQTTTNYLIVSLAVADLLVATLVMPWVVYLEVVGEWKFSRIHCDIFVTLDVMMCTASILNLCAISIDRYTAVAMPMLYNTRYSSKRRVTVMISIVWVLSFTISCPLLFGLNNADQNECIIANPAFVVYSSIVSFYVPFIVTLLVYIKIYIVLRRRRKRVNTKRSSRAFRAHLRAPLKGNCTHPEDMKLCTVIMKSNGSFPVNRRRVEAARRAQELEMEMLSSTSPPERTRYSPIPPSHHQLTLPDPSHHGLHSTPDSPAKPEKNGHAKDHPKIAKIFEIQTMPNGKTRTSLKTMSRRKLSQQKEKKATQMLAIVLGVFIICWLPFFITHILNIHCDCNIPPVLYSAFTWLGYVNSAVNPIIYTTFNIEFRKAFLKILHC
In short: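 HEK293 cells stably expressing human DRD2, pre-treated with PDE inhibitor Ro20-1724 (0.1 mM final) and compound 10 min at room temperature, then stimulated with NKH477 (200nM […]) for 30 min. cAMP read by HTRF (665/620 nm).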

[17] = target: D(2) dopamine receptor (Homo sapiens) (UniProt P14416); assay: Dopamine D2 receptor (DRD2) small molecule antagonists, cell-based qHTS assay (AID 1963595; active = well fitted inhibition curve with a large enough effect in the signal ratio in the repeat runs, with a control signal flat; the % refers to the signal ratio)
In short: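 Stable D2 receptor HEK293 line, 24 h after seeding. Compound preincubated 10 min, then quinpirole (12 nM) with forskolin analogue NKH477 (200 nM), 30 min, room temperature. Detection by time-resolved FRET of cAMP.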

[18] = target: 5-hydroxytryptamine receptor 2A (Homo sapiens) (UniProt P28223); assay: 5-hydroxytryptamine receptor 2A (HTR2A) small molecule agonists, cell-based qHTS assay (AID 1963587); note: nearly all actives have a fitted effect of over 30% in size
In short: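 CHO cells stably expressing human HTR2A, plated 18 h, loaded with calcium dye 1 h at 37 C. Agonist mode: compounds added and intracellular calcium fluorescence recorded kinetically for 2 min at 1 sec intervals.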

[19] = cAMP Responsive Elements (CRE) small molecule agonists, cell-based qHTS assay (AID 1963590)
In short: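 FRET-based beta-lactamase readout (LiveBLAzer B/G, 2 h RT) quantified CRE activation in HEK 293T CRE-bla cells after 3 h treatment with DMSO-dissolved compounds.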

[20] = p53 small molecule agonists, cell-based qHTS assay with rat liver microsomes (AID 1963578)
In short: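 Each plate received p53RE-bla cells, then compound, then rat liver microsomes and NADPH (both 0.5 mg/mL final). Plates were held 16 h at 37 C, and beta-lactamase activity was detected with LiveBLAzer over 2 h.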

Measured: Potency

CC1=CC(=O)c2ccccc2C1=O
40.8 µM (active) and inactive: [8]
active: [1] 27.3 µM and 26.6 µM
not listed: [18] | [19] | [20]
inactive: all other assays above

Cc1cccc(C)c1[N+](=O)[O-]
not listed: [5] | [9] | [11] | [12] | [20]
inactive: all other assays above

CCOC(=O)CC(C)=O
not listed: [5] | [9] | [15] | [20]
inactive: all other assays above

COc1ccc(CCN2CCC(Nc3nc4ccccc4n3Cc3ccc(F)cc3)CC2)cc1
55.7 µM (active) and inactive: [14]
active: [1] 11.1 µM and 23.7 µM | [8] 13.2 µM
14.8 µM (active) and inactive: [6]
inactive: [2] | [3] | [4] | [5] | [20] | [9] | [16]
26.3 µM (active) and inactive: [7]

CCCCCC(=O)O[C@]1(C(C)=O)CC[C@H]2[C@@H]3CCC4=CC(=O)CC[C@]4(C)[C@H]3CC[C@@]21C
20.3 µM (active) and inactive: [6]
active: [1] 30.4 µM
not listed: [8] | [9] | [11] | [13] | [15] | [19]
inactive: all other assays above

C[C@]12CCC(=O)C=C1CC[C@@H]1[C@@H]2[C@@H](O)C[C@@]2(C)[C@H]1CC[C@]2(O)C(=O)CO
inactive: [1] | [2] | [3] | [4] | [6] | [7] | [8] | [14] | [16] | [17]

COc1ccc(Cl)cc1C
not listed: [7] | [8] | [9]
inactive: all other assays above

CN1CCCC1
not listed: [20]
inactive: all other assays above

C=CC(C)CCC=C(C)C (stereo not given)
not listed: [5] | [13]
inactive: all other assays above

O=C1CCCCC1
not listed: [5] | [9] | [20]
inactive: all other assays above

CC1=CC(=O)NS(=O)(=O)O1
23 µM (active) and inactive: [8]
not listed: [5] | [9] | [16] | [19] | [20]
inactive: all other assays above

CCOC(=O)c1ccc(N)cc1
not listed: [10] | [11] | [12] | [13] | [18]
inactive: all other assays above

CCc1ccc(C)nc1
not listed: [6]
inactive: all other assays above

Nc1cc(S(=O)(=O)O)cc2cc(S(=O)(=O)O)cc(O)c12
not listed: [9] | [15] | [16] | [17]
inactive: all other assays above
